The nature of assay [1]: APR_HepG2_CellCycleArrest_1hr: Apredica 1-hour HepG2 Assay for Cell Cycle Arrest (AID 2282666). The conditions noted are these: high-content imaging, actives raise or lower the signal. The procedure, abridged:
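Cell cycle arrest scored from nuclear DNA content (Hoechst 33342) using high-content imaging of fixed HepG2 cells after 1 h treatment across 0.39–200 uM, in duplicate. Gain or loss fitted relative to 0.5% DMSO.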

A short description of assay [2]: ACEA_ER_80hr: ACEA Biosciences xCELLigence Real-Time Cell Analysis on Estrogen Receptor Agonism for Proliferation (AID 2282667; active means hit-call score of the fitted dose curve at least 0.9, where 1 is the maximum). The conditions noted are these: T47D proliferation, impedance (xCELLigence), 80 h. The procedure, abridged: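 Real-time electrical impedance tracked growth of the human breast line T47D, with the 80 h post-dosing value used. Dosing spanned eight 1:4 steps down from a 100 uM final top concentration, run in duplicate.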

Assay [3] can be described thus: APR_HepG2_NuclearSize_1hr: Apredica 1-hour HepG2 Assay for Nuclear Size (AID 2282670). To be noted: high-content imaging, actives raise or lower the signal. The procedure, abridged: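 Nuclear size measured by high-content imaging of Hoechst 33342 nuclear stain after formaldehyde fixation; human HepG2 line exposed 1 hr to compounds at 0.39–200 uM in 0.5% DMSO, with bidirectional curve fitting relative to DMSO.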

Assay [4] in a line: APR_HepG2_p53Act_1hr: Apredica 1-hour HepG2 Assay for p53 Activation (AID 2282671). The conditions noted are these: high-content imaging, actives raise or lower the signal. The procedure, abridged: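 After 1 h exposure (0.39–200 uM, 0.5% DMSO final, duplicates), fixed HepG2 cells were labelled with anti-p53 antibody plus Hoechst nuclear stain. Fluorescence quantified by automated 20x imaging; changes fitted in both directions against DMSO.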

Assay [5] is described as follows: APR_HepG2_MitoticArrest_1hr: Apredica 1-hour HepG2 Assay for Mitotic Arrest (AID 2282672). The conditions noted are these: high-content imaging, actives raise or lower the signal. The procedure, abridged:
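Ten-point concentration series (0.39 to 200 uM, duplicates, 0.5% v/v DMSO) applied to human HepG2 liver cells for 1 hr. High-content imaging of phospho-histone H3 and Hoechst-stained nuclei after fixation and permeabilization; DMSO-normalised bidirectional fit.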

A short description of assay [6]: APR_HepG2_P-H2AX_1hr: Apredica 1-hour HepG2 Assay for H2AX Phosphorylation (AID 2282673). To be noted: high-content imaging, actives raise or lower the signal. The procedure, abridged: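 Phospho-H2A.x immunofluorescence (1:200, FITC secondary) plus Hoechst nuclear stain, quantified by high-content imaging in HepG2 after 1 hr compound exposure. Ten concentrations, 0.39 to 200 uM, in duplicate with 0.5% DMSO; fit both directions against DMSO.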

A short description of assay [7]: APR_HepG2_MitoMass_1hr: Apredica 1-hour HepG2 Assay for Mitochondrial Mass (AID 2282674). The conditions noted are these: high-content imaging, actives raise or lower the signal. The procedure, abridged: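 Mitochondrial mass is taken from MitoTracker Red CMXRos (250 nM, 30 min, pre-fixation) fluorescence imaged at 20x in HepG2 cells. Exposure lasted 1 hr across ten concentrations, 0.39 to 200 uM, 0.5% DMSO; DMSO baseline, bidirectional fitting.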

Assay [8] in a line: APR_HepG2_MitoMembPot_1hr: Apredica 1-hour HepG2 Assay for Mitochondrial Membrane Potential (AID 2282675). The conditions noted are these: imaging, actives raise or lower the signal. The procedure, abridged:
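Mitochondrial membrane potential read as MitoTracker Red CMXRos intensity by automated imaging of fixed HepG2 cells. Dye at 250 nM for 30 min pre-fixation; compounds 0.39 to 200 uM for 1 hour, duplicate wells, 0.5% DMSO.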

The nature of assay [9]: APR_HepG2_CellLoss_1hr: Apredica 1-hour HepG2 Assay for Cell Loss (AID 2282668).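 Further: curves fitted both ways against DMSO so gain or loss of cells counts.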 The conditions noted are these: high-content imaging. The procedure, abridged:
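Cell number comes from high-content imaging of Hoechst-labelled nuclei in fixed HepG2 cells. Cells were exposed for 1 h to ten concentrations from 0.39 to 200 uM in 0.5% DMSO. Gain or loss was fitted against DMSO controls.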

The nature of assay [10]: APR_HepG2_MicrotubuleCSK_1hr: Apredica 1-hour HepG2 Assay for Microtubule CSK Stabilty (AID 2282669). The conditions noted are these: HepG2 microtubule cytoskeleton imaging, actives raise or lower the signal. The procedure, abridged:
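Alpha-tubulin immunofluorescence, imaged by automated high-content microscopy with Hoechst nuclear segmentation, measured cytoskeletal change after 1 h dosing of HepG2 at 0.39–200 uM in 0.5% DMSO. Activity fitted in both directions relative to DMSO.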

Inconclusive results are not listed. Calls of active or inactive are those of the source. How the source made its calls, unless noted: active means hit-call score of the fitted dose curve at least 0.9, where 1 is the maximum; inactive means score below 0.9.

With `CCCCOC(=O)[C@@H](C)Oc1ccc(Oc2ccc(C(F)(F)F)cn2)cc1`, the compound was classed as inactive in assay [1], in assay [3], in assay [4], in assay [5], in assay [6] and in assay [7]. Also, the compound was called inactive in assay [8]. The AC50 – broadly, the concentration at which the activity in the assay is half-maximal – in assay [2] was 13.7 µM (active).

Turning to `O=C(Nc1ccc([N+](=O)[O-])cc1Cl)c1cc(Cl)ccc1O`, the call in assay [1], in assay [2], in assay [9], in assay [4], in assay [5] and in [6] was inactive. In addition, the compound was called inactive in assay [7].

In the case of `C#CCOC(=O)[C@@H](C)Oc1ccc(Oc2ncc(Cl)cc2F)cc1`, the compound was classed as inactive in assay [1], in [2], in [10], in assay [4], in [5] and in assay [6]. Besides, the outcome in [7] was inactive.

With `CCCOC(=O)c1ccc(C(=O)OCCC)nc1`, the outcome in assay [1], in [2], in assay [4], in assay [5], in [6] and in assay [7] was inactive. Further, in assay [8], the call was inactive.

As for `CCCN(CCC)c1c([N+](=O)[O-])cc(C(F)(F)F)c(N)c1[N+](=O)[O-]`, the call in [1], in assay [2], in assay [10], in assay [4] and in assay [5] was inactive. For the same compound, the AC50 is 109 µM (active) in assay [6] and 158 µM (active) in assay [7].

Regarding `CCOC(=O)[C@H](C)Oc1ccc(Oc2nc3ccc(Cl)cc3o2)cc1`, the compound was classed as inactive in [1], in assay [10], in assay [4], in assay [5], in assay [6] and in assay [7].

For the compound `CCCN(CCC)C(=O)SCC`, the outcome in [1], in assay [2], in [4], in assay [5], in [6] and in assay [7] was inactive. In addition, in assay [8], the compound was classed as inactive.

On to `CCOC(=O)NCCOc1ccc(Oc2ccccc2)cc1`, for which the outcome in assay [1], in assay [2], in assay [4], in assay [5], in [6] and in assay [7] was inactive.

As for `COc1c(Cl)ccc(Cl)c1C(=O)O`, the result in assay [1], in [2], in [3], in [5], in assay [6] and in [7] was inactive.

For `CCSC(=O)N(CC(C)C)CC(C)C`, the call in [1], in [2], in [4], in assay [5], in assay [6] and in assay [7] was inactive.

(Values after PubChem BioAssay (EPA / NIEHS).)
